{
  "source": "ChEMBL document CHEMBL4888484",
  "about": "“Replenishing the malaria drug discovery pipeline: Screening and hit evaluation of the MMV Hit Generation Library 1 (HGL1) against asexual blood stage Plasmodium falciparum ,using a nano luciferase reporter read-out” (2022)",
  "note": "About 410 (8.5%) of roughly 4,800 compounds showed an effect of 50% or more. This is one part of a sample in which strong results are shown more often than they occur.",
  "data": [
    {"test_system": "Plasmodium falciparum", "assay": "Confirmatory screen in NF54 pLDH assay, in single point, at 2uM, 72h", "assay_type": "functional, Erythrocyte", "conditions": "timepoint 72 hour", "units": {"% Inhibition": "%"}, "values": [
      {"smiles": "Cn1ccnc(N[C@@H](COc2ccccc2F)c2ccccc2)c1=O", "% Inhibition": 3},
      {"smiles": "O=S(=O)(N[C@H]1CCc2nnc(-c3ccc(F)cc3)n2C1)c1cccnc1", "% Inhibition": 13},
      {"smiles": "Cn1cc(NC(=O)Nc2cccc(OCC(F)F)n2)cn1", "% Inhibition": -7},
      {"smiles": "COc1cc(N2CCn3c(nc4cc(Cl)ccc43)C2)ccc1NC(=O)C1CCCCC1", "% Inhibition": -13},
      {"smiles": "COc1ccc(CCc2nnc3n2CCOC3)cc1", "% Inhibition": -1},
      {"smiles": "O=C(NC1CCCC1)c1cnn2c3c(cnc12)CCCCCC3", "% Inhibition": 11},
      {"smiles": "CN(C)c1ccc(CNC2CCCCCC2)cc1", "% Inhibition": -13},
      {"smiles": "CCn1c(=O)c(N2CCN(C(=O)Nc3ccc(OC)cc3OC)CC2)nc2cccnc21", "% Inhibition": -17},
      {"smiles": "Cc1cc(C(=O)N[C@@H](C)C(=O)N2CCCCC2)c2nc3n(c2n1)CCCCC3", "% Inhibition": 8},
      {"smiles": "COc1ccc(C2=NC3(CCN(Cc4ccccc4)CC3)N[C@H](c3cc(Cl)ccc3O)C2)cc1", "% Inhibition": 9},
      {"smiles": "N#CC1CCC(Nc2cnn(-c3ccncc3)c2)CC1", "note": "(configuration not stated)", "% Inhibition": 11},
      {"smiles": "COCc1c(C(=O)N2CCC[C@@H]2CCc2ncc(C)n2C(C)C)noc1C", "% Inhibition": 13},
      {"smiles": "CC1CN(C(=O)C(C(C)C)N2CC(C)OC(C)C2)CCO1", "note": "(configuration not stated)", "% Inhibition": -12},
      {"smiles": "COc1cc(F)c(NCc2csc(C3CC3)n2)cc1OC", "% Inhibition": -21},
      {"smiles": "Cc1nc([C@@H](NC(=O)c2cc(Cl)cn2C)c2cnn(C)c2)no1", "% Inhibition": -10},
      {"smiles": "Cc1noc(Cn2c(=O)c3ccccc3n(CC(=O)Nc3cccc(Cl)c3C)c2=O)n1", "% Inhibition": 2},
      {"smiles": "O=C(Cc1c[nH]c2ccccc12)NC1(C(=O)NC2CCCC2)CCCCC1", "% Inhibition": 8},
      {"smiles": "Cc1nc2cc3c(cc2n1CC(=O)Nc1ccc(Cl)cc1)OCCCO3", "% Inhibition": 15},
      {"smiles": "COc1ccc2[nH]c3c(c2c1)CCN(C(=O)c1ccc(C)c(C)c1)[C@@H]3c1ccccc1OC", "% Inhibition": 86},
      {"smiles": "Cc1cccc(C)c1OCC(=O)Nc1ccc(-c2nc3cc4ccccc4cc3[nH]2)cc1", "% Inhibition": 18},
      {"smiles": "CCCNC(=O)CS(=O)(=O)Cc1cccc(Br)c1C", "% Inhibition": -14},
      {"smiles": "O=C(NCCC1=CCOCC1)c1cnc2ccccn12", "% Inhibition": -2},
      {"smiles": "Cc1cc(C)n(C(=O)Cn2nc(C(F)F)cc2C)n1", "% Inhibition": 11},
      {"smiles": "Cc1cc(C)cc(NC(=O)Cc2nc(C)c(C(=O)NCc3ccccc3)s2)c1", "% Inhibition": 5},
      {"smiles": "Cc1ccc(S(=O)(=O)c2c(NS(=O)(=O)c3ccccc3)n(CCc3ccccc3)c3nc4ccccc4nc23)cc1", "% Inhibition": 102},
      {"smiles": "Cc1cc(C)nc(N[C@H](c2ccc(F)cc2)c2cc(C)sc2NC(=O)c2ccccc2)n1", "% Inhibition": 6},
      {"smiles": "CCC(C(=O)Nc1ccc2c(c1)CN(CCc1ccc(OC)c(OC)c1)C(=O)C(C)O2)c1ccccc1", "note": "(configuration not stated)", "% Inhibition": 100},
      {"smiles": "C[C@@H](C(=O)Nc1cccc2ccccc12)N1CCCCC1", "% Inhibition": 7},
      {"smiles": "COc1ccc(-c2cc(C(F)(F)F)nc(-n3nc(-c4cccc(OC)c4)c(Cl)c3-c3cccc(OC)c3)n2)cc1", "% Inhibition": 92},
      {"smiles": "Cc1cc(NC(=O)c2ccc(COc3ccc4ccccc4c3)o2)nn1C", "% Inhibition": 13},
      {"smiles": "CCN1CCN(C(=O)c2ccccc2N2CCC(NC(=O)c3cccc(Br)c3)CC2)CC1", "% Inhibition": 40},
      {"smiles": "CC1CCCC(C)C12NC(=O)N(CN1CCN(CCOc3ccccc3Cl)CC1)C2=O", "note": "(configuration not stated)", "% Inhibition": 5},
      {"smiles": "O=S(=O)(c1ccccc1)N1CCN(S(=O)(=O)c2ccc(Cl)cc2)C1", "% Inhibition": 11},
      {"smiles": "CCC(CC)(NCC(=O)NC1CC1)c1ccc(Cl)cc1", "% Inhibition": -1},
      {"smiles": "COc1ccc(C2=CN(CC(=O)c3ccc(Cl)cc3)C3=CCCCCN23)cc1", "% Inhibition": 41},
      {"smiles": "CCOc1ncc(Br)cc1C(=O)O", "% Inhibition": -19},
      {"smiles": "Cc1nnc(-c2cnn(C)c2N)n1C[C@H]1CCCO1", "% Inhibition": 9},
      {"smiles": "COc1ccc(CNC(=O)c2sc(Nc3ccc(C)cc3C)nc2C)c(OC)c1", "% Inhibition": -2},
      {"smiles": "Cc1c(N2CCC(C(=O)NC[C@H]3CCCO3)CC2)c(=O)n(CC(C)C)c(=O)n1-c1ccccc1", "% Inhibition": 4},
      {"smiles": "CCn1cc(C(=O)Nc2n[nH]c3ccc(C(F)(F)F)cc23)cn1", "% Inhibition": -4},
      {"smiles": "COc1cc(C(=O)Nc2[nH]c(=O)ncc2F)ccc1Cl", "% Inhibition": 68},
      {"smiles": "O=C(C[C@H]1CCC(=O)N(Cc2ccccc2)CC1)NC1CCN(Cc2ccccc2)CC1", "% Inhibition": 6},
      {"smiles": "Cc1cc(F)ccc1-n1ccc(C(=O)N(C[C@H]2CCOC2)C2CC2)n1", "% Inhibition": -12},
      {"smiles": "COc1ccc(-c2noc(CCn3c(=O)[nH]c4cc5c(cc4c3=O)OCO5)n2)c(OC)c1", "% Inhibition": 6},
      {"smiles": "c1ccc(CC2CCN(c3[nH]cnc4ncnc3-4)CC2)cc1", "% Inhibition": 11},
      {"smiles": "C#CCn1ccc(O)c(Cc2ccccc2)c1=O", "% Inhibition": 14},
      {"smiles": "Cc1ccc(C(=O)NCCn2cnc3ccccc3c2=O)cn1", "% Inhibition": -7},
      {"smiles": "Cc1cc(NCc2noc(-c3ccsc3)n2)ccc1C(N)=O", "% Inhibition": 5},
      {"smiles": "COc1ccc2cc3n(c2c1)C[C@@](C)(C(=O)NC1CCCC1)N(Cc1ccc(F)cc1)C3=O", "% Inhibition": 13},
      {"smiles": "C[C@H](C(=O)Nc1ccc(F)cc1Cn1ccsc1=O)C1CC1", "% Inhibition": -14},
      {"smiles": "Cc1oc(-c2ccn[nH]2)cc1S(=O)(=O)Nc1cccc(Cl)c1", "% Inhibition": 4},
      {"smiles": "CCCOC(=O)c1cc(NC(=O)c2ccc3ccccc3c2)ccc1N1CCOCC1", "% Inhibition": -11},
      {"smiles": "c1ccc(CCNc2nc(-c3ccccn3)cs2)cc1", "% Inhibition": 31},
      {"smiles": "Cc1c(Br)c(C)n(NC(=O)c2cnn(Cc3ccccc3)c2)c(=O)c1C#N", "% Inhibition": -15},
      {"smiles": "COc1ccc(CC(=O)N2CCN(c3cnn4cnnc4c3)CC2)cc1", "% Inhibition": 6},
      {"smiles": "Cc1cc(C)c(NC(=O)OCc2cccc3cccnc23)c(C)c1", "% Inhibition": 80},
      {"smiles": "COc1ccc(-c2noc(Cn3c(=O)c4ccccc4n(CC(=O)NCCc4ccc(OC)c(OC)c4)c3=O)n2)cc1", "% Inhibition": 6},
      {"smiles": "NC(=O)C(NC(=O)c1cccc(Cl)c1)C(N)=O", "% Inhibition": 85},
      {"smiles": "Cc1ccc(-c2cc(C(=O)Nc3nnc(C(C)C)s3)no2)cc1F", "% Inhibition": 16},
      {"smiles": "COc1ccc(CN(C)[C@H]2CCc3nn(C)c(=O)n3CC2)c(Cl)c1OC", "% Inhibition": 1},
      {"smiles": "CC[C@@H](C(N)=O)N1CCN(Cc2nc(-c3cccs3)no2)CC1", "% Inhibition": 7},
      {"smiles": "CC(C)(C)OC(=O)Cn1cc(CO)nn1", "% Inhibition": 10},
      {"smiles": "Cc1ncsc1C(=O)N1CCC2(CCCCC2)C1", "% Inhibition": -22},
      {"smiles": "CC1CCCCC1NC(=O)CN1CCN(Cc2cccc(Cl)c2)C1=O", "note": "(configuration not stated)", "% Inhibition": -4},
      {"smiles": "C[n+]1ccccc1/C=C/c1c[nH]c2ccccc12", "% Inhibition": 81},
      {"smiles": "CCN(C)C1(CNC(=O)c2ccc(-c3cc(F)ccc3O)cc2)CCCC1", "% Inhibition": 11},
      {"smiles": "Cc1ccccc1C(=O)N(Cc1cccc(F)c1)c1ccc(CC(=O)NCCN2CCCCC2)cc1", "% Inhibition": 39},
      {"smiles": "Cc1cc(C(=O)N2CCC3(CCNCC3)CC2)ccc1F", "% Inhibition": 7},
      {"smiles": "Cc1ccc(CN2CCN(C[C@@H](O)Cn3c4ccccc4n4c(=O)cc(C)c(C#N)c34)CC2)c(C)c1", "% Inhibition": 96},
      {"smiles": "COc1ccccc1OCC(=O)Nc1ccccc1-n1cnnc1C", "% Inhibition": 12},
      {"smiles": "C[C@H](NS(C)(=O)=O)C(=O)NC(C)(C)Cc1ccccc1Cl", "% Inhibition": 2},
      {"smiles": "O=C(c1[nH]nc(C2CC2)c1Br)N1CCC12CCC2", "% Inhibition": -3},
      {"smiles": "Cc1ccc(-c2nc3ncccn3c2Nc2ccc3c(c2)OCCO3)o1", "% Inhibition": -4},
      {"smiles": "CC(C1Cc2ccccc2O1)N(C)Cc1nccn1S(=O)(=O)N(C)C", "note": "(configuration not stated)", "% Inhibition": -8},
      {"smiles": "Cc1noc(-c2csc(-c3c[nH]cn3)n2)n1", "% Inhibition": -1},
      {"smiles": "O=C(CN1CCOCC1)Nc1ccc(N2CCOCC2)c(F)c1", "% Inhibition": -8},
      {"smiles": "CC1(C)C(NCC(O)COc2ccc(F)c(F)c2)[C@@H]2CCC[C@@H]21", "note": "(some centres not stated)", "% Inhibition": 75},
      {"smiles": "CC(C(=O)N1CCCC1c1cccs1)N(C)Cc1ncnn1C", "note": "(configuration not stated)", "% Inhibition": 4},
      {"smiles": "O=C(Nc1cccnc1)c1ccc(-c2ccc(Cl)c(Cl)c2)o1", "% Inhibition": 89},
      {"smiles": "CC(=O)c1cc(-c2cc(O)cc(CC[C@H]3CCCCN3)c2)ccc1O", "% Inhibition": 85},
      {"smiles": "COc1ccc(NC(=O)CN2N=C(C(=O)Nc3ccc(F)cc3)CCC2=O)cc1", "% Inhibition": -1},
      {"smiles": "COc1ccc(F)cc1S(=O)(=O)N1CCc2noc(N)c2C1", "% Inhibition": 63},
      {"smiles": "O=C(Nc1ccn(-c2ccccc2)n1)N1CC2CCC(O)CC2C1", "note": "(configuration not stated)", "% Inhibition": -3},
      {"smiles": "CCC1CCCC(NS(=O)(=O)CCC(C)(C)C)C1", "note": "(configuration not stated)", "% Inhibition": -12},
      {"smiles": "Clc1ccc(COc2ccc(Cl)cc2CNCCCn2ccnc2)c(Cl)c1", "% Inhibition": 100},
      {"smiles": "COc1ccc(Nc2nc(C(=O)Nc3ncc(C)s3)cs2)cc1OC", "% Inhibition": 13},
      {"smiles": "Cc1nn(-c2ccccn2)c(O)c1C(c1ccccc1)c1c(C)nn(-c2ccccn2)c1O", "% Inhibition": 86},
      {"smiles": "COc1ccc(CC(=N)Nc2cc3cc(OC)c(OC)cc3c(Cc3ccc(OC)c(OC)c3)n2)cc1OC", "% Inhibition": 89},
      {"smiles": "COc1ccc(C(=O)C[n+]2cc(-c3ccc(OC)cc3)n3c2CCCC3)cc1", "% Inhibition": 65},
      {"smiles": "Cc1cc2nc(C)c(=O)n(Cc3ccc(C(=O)N4CCC(Cc5ccccc5)CC4)cc3)c2cc1C", "% Inhibition": 12},
      {"smiles": "Oc1ccccc1-c1cnc(C(F)(F)F)s1", "% Inhibition": 90},
      {"smiles": "CC(NC(=O)C1CCC1)C(=O)Nc1ccn(C(C)c2ccccc2)n1", "note": "(configuration not stated)", "% Inhibition": -6},
      {"smiles": "O=S(=O)(Nc1ccc2nncn2c1)c1c(F)cccc1Cl", "% Inhibition": -18},
      {"smiles": "CCc1ccc(C(=O)N2CCCN(c3nc(C4CCOCC4)nc4c3cnn4-c3ccccc3)CC2)cc1", "% Inhibition": -7},
      {"smiles": "COc1cc(CN(CC(N)=O)C(C)C)ccc1C", "% Inhibition": 9},
      {"smiles": "Cc1nn(-c2nc3ccccc3[nH]2)c(O)c1Cc1ccccc1", "% Inhibition": 17},
      {"smiles": "Cc1nn(C)cc1C(=O)N1CCN(c2nncc3ccccc23)CC1", "% Inhibition": -10}
    ]}
  ]
}
